Compounds with a hit are over-represented: about 3.9% of the library has one in this group of screens.
TRAIL sens C8: viability loss with TRAIL in NB7+C8 cells, primary screen, TRAIL sensitizer project, cell-based, ATPlite luminescence; inhibition (viability loss, TRAIL sensitization), % at 10 µM; actives 1% (n = 360,000); AID 624354, 2012;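 active means compounds causing at least 50% loss of cell viability in the single-dose screen, relative to plate controls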
aSyn UTR inh: MLPCN primary screen, SNCA 5' untranslated region; alpha-synuclein 5'UTR reporter, inhibitor activity; inhibition, % (tested at 7.5 µM); actives 0.82% (n = 300,000); AID 1813, 2009; in the data active means inhibition above about 60%;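 further: H4 neuroglioblastoma cells stably carrying SNCA 5'UTR luciferase fusion; 0% = DMSO wells and 100% = positive control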
HSP90 inh: HSP90 inhibitors, primary screen, cell lysate, luminescence. Heat shock protein HSP 90 (rabbit reticulocyte lysate; luciferase refolding). Rabbit reticulocyte lysate, luciferase refolding luminescence, 3 h. inhibition, % at 5.6 µM. actives 0.91% (n = 290,000). AID 1789, 2009;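 active means inhibition above the screen-wide mean plus 3 SD, computed separately per campaign, cut at about 16% in these data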;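 further: 0% = DMSO wells and 100% = 60 µM geldanamycin wells; inhibitors lower the luminescence because luciferase stays unfolded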
HIF-2a inh: HIF-2a reporter inhibitors, primary screen, luminescence, 786-0 RCC cells; inhibition, % at 18.8 µM; AID 624352, 2012; 786-0 RCC cells HIF-2a reporter, luciferase luminescence, overnight; actives 0.72% (n = 360,000);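 active means inhibition of the luminescence signal of 40% or more relative to plate controls, in a single-dose primary screen at 18.75 µM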
TROY signal inh: inhibitors of TROY-driven NF-kB signaling, primary screen, Q293 LMP1-TROYcd cells, NF-kB luciferase, uHTS; inhibition, % at 10 µM; Q293 LMP1-TROYcd NF-kB luciferase reporter, 4 h; actives 0.98% (n = 360,000);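 active means compounds whose plate-normalised and pattern-corrected inhibition of the luciferase reporter signal at the single screening dose is 50% or more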
TWEAK Fn14 block: inhibitors of TWEAK-Fn14 signaling, primary screen, luciferase reporter cells, uHTS | TWEAK-stimulated Fn14 reporter cells, luciferase luminescence, 8 h | inhibition, % at 10 µM | actives 2% (n = 360,000); in the data active means inhibition above about 50%
Starred values were filed as active, the others as inactive; ? = inconclusive; / = no result given.

SMILES | TRAIL sens C8 | aSyn UTR inh | HSP90 inh | HIF-2a inh | TROY signal inh | TWEAK Fn14 block
O=C(NCC1CCCO1)c1c(O)c2cccc3c2n(c1=O)CCC3 (stereo not drawn) | -1.6 | -18.1 | -2.7 | -28.6 | -24.0 | -25.4
Cc1c(NC(=O)CSc2nnc(C(C)N(C)C)n2-c2ccccc2)c(=O)n(-c2ccccc2)n1C (stereo not drawn) | 1.7 | / | / | 11.8 | -10.5 | 19.3
CC1CN(S(=O)(=O)c2ccc(NC(=O)c3cc(-c4ccccc4O)n[nH]3)cc2)CC(C)O1 (stereo not drawn) | 33.9 | -4.3 | 8.9 | -11.0 | 62.1* | 37.5
COc1cc(NCCCCCCN)c2ncccc2c1OC | -12.1 | / | / | 6.3 | -1.3 | 26.8
Cc1ccc(C)c(NC(=S)NC(NC(=O)Cc2cccc3ccccc23)C(Cl)(Cl)Cl)c1 (stereo not drawn) | 85.1* | 111.7* | -3.9 | 17.1 | 25.3 | 32.7
CC1=NOC(=O)/C1=C\c1ccc(-c2ccc(Br)cc2)o1 | -2.6 | -39.4 | -1.4 | -20.9 | 73.0* | 64.4*
Cn1c(=N)n(CC(=O)c2ccc(Br)s2)c2ccccc21 | 18.4 | -118.0 | 7.3 | -183.9 | 25.7 | 8.3
COc1ccc(/C=N/NC(=O)c2cc3cc(OC)c(OC)cc3[nH]2)cc1 | 8.2 | -1.1 | -2.0 | 4.4 | -1.8 | 8.2
CCCCOC(=O)c1ccc(NC(=O)COC(=O)C2CC2C)cc1 (stereo not drawn) | 17.7 | / | / | -80.0 | -23.0 | -20.0
COc1cc(/C=C2\SC(=O)NC2=O)ccc1Oc1ccc([N+](=O)[O-])cc1[N+](=O)[O-] | 3.8 | -35.6 | -0.9 | 2.9 | 33.5 | 62.8*
COC(=O)c1c(NC(=S)Nc2ccc(CC(=O)O)cc2)sc(C)c1C | 8.2 | -15.8 | -1.2 | 4.6 | -12.2 | 87.5*
COc1cccc(C(O)c2ncc(-c3ccccc3)[nH]2)c1 (stereo not drawn) | 3.2 | / | / | -90.5 | -27.0 | -15.9
COc1cccc(CN(C)CC(=O)Nc2cccc(C(F)(F)F)c2)c1OC | -5.4 | 18.8 | 1.0 | 12.4 | 5.6 | 74.5*
C#CC(C)OCC1CNC(=S)O1 (stereo not drawn) | 9.6 | / | / | 10.4 | -7.0 | -5.5
O=C(NCC[C@@H]1CC[C@@H](NS(=O)(=O)c2ccccc2)[C@@H](CO)O1)c1cc(Cl)cc(Cl)c1 | 13.7 | / | / | 8.8 | / | /
CC(=O)Nc1ccc(NC(=O)Cn2cnc3c(cnn3C(C)(C)C)c2=O)cc1 | / | -45.2 | -2.5 | / | / | /
CN(C(=O)COC(=O)c1c2c(nc3ccccc13)/C(=C/c1cccc([N+](=O)[O-])c1)CCC2)C1CCS(=O)(=O)C1 (stereo not drawn) | 16.5 | 72.0* | 0.1 | 8.1 | -33.3 | -49.9
CCN1CCN(c2oc(-c3ccc(OC)cc3)nc2C#N)CC1 | -6.2 | 15.9 | -0.6 | -8.9 | -17.0 | -2.1
CC(=O)Nc1ccc(Nc2nc(C)c([N+](=O)[O-])c(Nc3ccccc3)n2)cc1 | 23.6 | ? | 4.6 | 28.1 | 53.2* | 66.6*
N#Cc1c(-c2ccc(Cl)cc2)n(O)c2ccccc12 | 47.0 | / | / | -91.6 | 49.9 | 64.0*
CCOC(=O)N1CCN(c2ncnc3scc(-c4ccc(Cl)cc4)c23)CC1 | 5.0 | 27.8 | 6.7 | 0.9 | 35.3 | -15.4
Cc1csc(N=Nc2ccc(N(C)C)cc2)[n+]1[O-] | 80.9* | / | / | 4.9 | 75.4* | 85.5*
COc1ccc(NC(=O)CCN(c2ccc(OC)cc2)S(=O)(=O)c2ccc(C)c(C)c2)cc1 | -2.4 | / | / | 9.0 | -6.0 | -10.0
COc1cc(OC)c(OC)cc1CNC(=O)c1cccc(S(=O)(=O)N2CCc3ccccc3C2)c1 | 26.3 | / | / | 13.2 | 51.2* | 80.7*
CC(=O)c1ccc(S(=O)(=O)NCCC(=O)OCC(=O)N(Cc2ccccc2)C(C)(C)C)cc1 | 4.9 | / | / | 7.4 | 5.3 | 18.6
SMILES | TRAIL sens C8 | aSyn UTR inh | HSP90 inh | HIF-2a inh | TROY signal inh | TWEAK Fn14 block
Nc1nc(Cl)nc2ccc(Br)cc12 | 8.8 | -122.8 | 5.9 | -27.6 | 70.8* | 74.6*
CC1(C)N=C(N)N=C(N)N1c1ccc(OCCCOc2ccccc2)c(Cl)c1 | 71.4* | 78.3* | -0.9 | 33.6 | 5.7 | 86.6*
CC1(C)C(=O)N(c2ccccc2)C1c1ccccc1O (stereo not drawn) | -4.7 | -12.7 | -0.9 | 35.8 | 7.9 | 19.2
COc1cc(NC(=O)c2cc3cccc(OC)c3o2)cc(C(=O)Nc2cccc(C(F)(F)F)c2)c1 | 51.2* | -5.4 | / | 5.7 | 15.7 | 56.9*
C[C@H](NC(=O)c1ccco1)C(=O)NNC(=O)c1ccc(F)cc1 | -8.3 | / | / | 8.2 | 9.3 | 3.1
CC(=O)Nc1ccc(SCCN2CC[C@@H](C(C)(C)C)CCC2=O)cc1 | 14.9 | / | / | -117.3 | -8.3 | -4.9
CCOc1c(Cl)cc(CNc2ccc(N3CCCC3)cc2)cc1OC | 35.4 | -32.9 | 0.3 | 8.7 | -5.1 | 55.5*
COC1=CC(=O)OC(c2cccc(C#N)c2)C1 (stereo not drawn) | -0.2 | / | / | -2.4 | / | /
Cc1nc2nc[nH]c2cc1Br | 2.0 | 1.3 | 1.8 | 12.1 | / | 67.3*
O=[N+]([O-])c1ccc(N=Nc2c(Cl)cc(O)cc2Cl)cc1 | 41.1 | ? | -2.5 | -196.2 | 26.6 | 87.0*
O=C(Nc1ccc(Br)cc1)c1cccc(S(=O)(=O)Nc2cnc3ccccc3c2)c1 | 20.3 | -17.3 | -0.9 | -23.6 | 42.9 | 50.9*
Nc1ccccc1C(=O)NN=Cc1cccc([N+](=O)[O-])c1 | 58.5* | / | / | -215.0 | -56.3 | 9.7
COC(=O)[C@@]12C[C@@H](CC(=O)N3CCN(C(=O)c4ccco4)CC3)C(=O)N(Cc3ccccc3)C1=CCC(C)(C)C2 | 1.3 | / | / | 8.6 | / | /
CC(=O)c1ccc(NC(=O)CSc2nc(N3CCOCC3)nc(N3CCOCC3)n2)cc1 | 2.8 | -72.7 | 2.7 | -129.0 | -34.2 | -20.2
CCCCOc1ccc(C(=O)NCCN2CCC(n3c(=O)[nH]c4ccccc43)CC2)cc1 | 4.3 | / | / | 1.4 | 4.0 | 3.5
CCc1ccc(S(=O)(=O)Nc2ccc(O)c3ccccc23)cc1 | 16.6 | 28.6 | 7.3 | 12.4 | -10.6 | 94.1*
CNS(=O)(=O)c1ccc(CNC[C@H]2O[C@@H](n3cc(C)c(=O)[nH]c3=O)C[C@@H]2O)cc1 | -25.6 | / | / | 10.7 | 7.7 | 1.8
Cc1ccc(C)c(CN2C(=O)c3ccccc3S(=O)(=O)c3ccc(C(=O)N4CCN(C)CC4)cc32)c1 | -2.0 | 19.4 | -1.8 | 22.3 | -3.9 | -1.3
C/C(=N\Nc1ncc(Cl)cc1Cl)c1ccc(N2CCOCC2)cc1 | -1.0 | -32.6 | 9.2 | -55.8 | 54.6* | 62.3*
O=[N+]([O-])c1cc(Cl)ccc1Oc1ccc(-c2nnco2)cc1 | 15.4 | -1.0 | 1.4 | 1.3 | 61.6* | 12.4
CCOC(=O)c1sc(=NC(=O)c2ccc(Cl)s2)n(C)c1C | 20.6 | -194.3 | 6.8 | -237.0 | 54.5* | 40.0

Compound activity: PubChem, several laboratories
